Test results reported in PubChem BioAssay (NCI).
The panel holds about 79,000 compounds, 15% with a hit somewhere; the sample as a whole holds those more often. The source made the active and inactive calls. Cut-off read from the data, not from the text of the source: active = growth inhibition above about 70%; inactive = the rest.

How the values were obtained:
[1] = NCI Yeast Anticancer Drug Screen. Data for the rad52 strain (AID 147);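 note: 0% = growth of vehicle-treated control cultures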; conditions: S. cerevisiae rad52 mutant growth inhibition, stronger effect = higher value
In short: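 Genetically altered yeast (DNA damage repair defect) treated with compound; inhibition calculated relative to vehicle.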

[2] = NCI Yeast Anticancer Drug Screen. Data for the wt1 strain (AID 149);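 note: 0% = growth of vehicle-treated wt1 cultures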; conditions: S. cerevisiae wt1 strain (SPY 50644) growth inhibition, stronger effect = higher value
In short: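 Growth inhibition read against vehicle controls after compound exposure of the wt1 yeast strain.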

[3] = NCI Yeast Anticancer Drug Screen. Data for the rad50EPP+ strain (AID 151);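 note: 0% = growth of vehicle-treated control cultures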; conditions: S. cerevisiae rad50 mutant strain, stronger effect = higher value
In short: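 Strain rad50EPP+; compound exposure; % growth inhibition vs vehicle.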

[4] = NCI Yeast Anticancer Drug Screen. Data for the mgt1 strain (AID 153); conditions: S. cerevisiae mgt1 mutant growth inhibition, stronger effect = higher value
In short: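 Read-out: yeast growth inhibition vs vehicle control. Strain mgt1, drawn from a panel altered in DNA damage repair or cell cycle control.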

[5] = NCI Yeast Anticancer Drug Screen. Data for the rad50 strain (AID 155);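 note: 0% = growth of vehicle-only cultures of the same strain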; conditions: S. cerevisiae rad50 strain growth inhibition, stronger effect = higher value
In short: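 Readout: growth inhibition relative to vehicle-treated cultures. Compound exposure was carried out in a genetically defined yeast strain deficient in DNA damage repair.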

[6] = NCI Yeast Anticancer Drug Screen. Data for the mec2-1 strain (AID 157); conditions: S. cerevisiae mec2-1 strain, stronger effect = higher value
In short: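 Cells of the genetically defined mec2-1 yeast strain are incubated with test compound. Inhibition of growth is calculated against vehicle-treated controls.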

[7] = NCI Yeast Anticancer Drug Screen. Data for the rad14 strain (AID 159);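 note: 0% = growth of vehicle-treated control cultures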; conditions: S. cerevisiae rad14 strain growth inhibition, stronger effect = higher value
In short: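 Growth inhibition vs vehicle controls; genetically altered yeast strain (DNA damage repair defect) treated with test compounds.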

[8] = NCI Yeast Anticancer Drug Screen. Data for the sgs1 mgt1 strain (AID 161);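 note: 0% = growth of cultures given vehicle only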; conditions: S. cerevisiae sgs1 mgt1 strain, stronger effect = higher value
In short: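 Genetically altered yeast, compound exposure, growth inhibition relative to vehicle.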

[9] = NCI Yeast Anticancer Drug Screen. Data for the CLN2oe strain (AID 163);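 note: 0% = growth of vehicle-only control cultures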; conditions: S. cerevisiae CLN2oe strain, stronger effect = higher value
In short: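 Strain altered in cell-cycle control, incubated with compound; growth compared to solvent-treated controls.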

[10] = NCI Yeast Anticancer Drug Screen. Data for the cln2 rad14 strain (AID 165);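 note: 0% = growth equal to vehicle treated cultures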; conditions: S. cerevisiae cln2 rad14 strain, stronger effect = higher value
In short: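 The screen exposed genetically defined yeast (cln2 rad14) to test compounds and scored growth inhibition relative to vehicle-treated controls.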

[11] = NCI Yeast Anticancer Drug Screen. Data for the bub3 strain (AID 167); conditions: S. cerevisiae bub3 mutant strain, stronger effect = higher value
In short: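 Readout: yeast growth inhibition, expressed relative to vehicle-only wells. The test organism is a mutant strain from a panel with lesions in DNA repair or checkpoint genes.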

[12] = NCI Yeast Anticancer Drug Screen. Data for the wt2 strain (AID 169);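 note: 0% = growth of vehicle-treated yeast cultures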; conditions: S. cerevisiae wt2 strain growth inhibition, stronger effect = higher value
In short: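 Steps: yeast strain treated with compound; growth recorded; inhibition calculated relative to cultures given vehicle alone.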

[13] = NCI Yeast Anticancer Drug Screen. Data for the mlh1 strain (AID 171);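 note: 0% = growth of vehicle-treated control cultures of the same strain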; conditions: S. cerevisiae mlh1 strain growth inhibition, stronger effect = higher value
In short: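 Yeast screen: mutant strain plus compound, growth scored against vehicle control wells.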

[14] = NCI Yeast Anticancer Drug Screen. Data for the sgs1 strain (AID 173);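 note: 0% = growth of vehicle-only control cultures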; conditions: S. cerevisiae sgs1 mutant, stronger effect = higher value
In short: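 Inhibition of yeast growth served as the measure. The mutant strain was treated with each compound, and growth was normalised to cultures receiving vehicle alone.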

[15] = NCI Yeast Anticancer Drug Screen. Data for the mlh1 rad18 strain (AID 175); conditions: S. cerevisiae mlh1 rad18 strain growth inhibition, stronger effect = higher value
In short: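 Compound-treated yeast growth, normalised to vehicle controls. Strain bears defined DNA repair mutations.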

[16] = at 5.0 µM (retest, dose inferred, filed as 0.5)
[17] = at 50.0 µM (retest, dose inferred, filed as 5.0)

Measured: growth inhibition

N#Cc1c(N)[nH]c2ccc(Sc3ccccc3)cc12
active: [1]; at 33.0 µM 94% | [1]; at 100.0 µM 81% | [2]; at 33.0 µM 82% | [2]; at 100.0 µM 93% | [4]; at 33.0 µM 96% | [4]; at 100.0 µM 97% | [5]; at 33.0 µM 93% | [5]; at 100.0 µM 96% | [6]; at 33.0 µM 93% | [6]; at 100.0 µM 97% | [7]; at 33.0 µM 95% | [7]; at 100.0 µM 97% | [9]; at 33.0 µM 95% | [9]; at 100.0 µM 96% | [11]; at 33.0 µM 93% | [11]; at 100.0 µM 96% | [12]; at 33.0 µM 92% | [12]; at 100.0 µM 96% | [13]; at 33.0 µM 96% | [13]; at 100.0 µM 97% | [14]; at 33.0 µM 95% | [14]; at 100.0 µM 97% | [15]; [17] 85% | [15]; at 50.0 µM 70.5%
inactive: [1]; at 1.2 µM 1% | [1]; at 3.7 µM 0% | [1]; at 11.0 µM 14% | [2]; at 1.2 µM 1% | [2]; at 3.7 µM 5% | [2]; at 11.0 µM 1% | [3]; at 1.2 µM 3% | [3]; at 3.7 µM 6% | [3]; at 11.0 µM 19% | [3]; at 33.0 µM 33% | [3]; at 100.0 µM 51% | [4]; at 1.2 µM -1% | [4]; at 3.7 µM -2% | [4]; at 11.0 µM 9% | [5]; at 1.2 µM 1% | [5]; at 3.7 µM 0% | [5]; [16] -3% | [5]; at 11.0 µM 23% | [5]; [17] 44% | [5]; at 50.0 µM 46.1% | [6]; at 1.2 µM -2% | [6]; at 3.7 µM 2% | [6]; [16] -22% | [6]; at 11.0 µM 6% | [6]; [17] -6% | [6]; at 50.0 µM 62.8% | [7]; at 1.2 µM 1% | [7]; at 3.7 µM 4% | [7]; at 11.0 µM 7% | [8]; [16] -3% | [8]; [17] 40% | [8]; at 50.0 µM 52.9% | [9]; at 1.2 µM -6% | [9]; at 3.7 µM -22% | [9]; at 11.0 µM 12% | [10]; [16] -3% | [10]; [17] 14% | [10]; at 50.0 µM -0.8% | [11]; at 1.2 µM -5% | [11]; at 3.7 µM -6% | [11]; [16] 12% | [11]; at 11.0 µM 6% | [11]; [17] 51% | [11]; at 50.0 µM 52.4% | [12]; at 1.2 µM 0% | [12]; at 3.7 µM 1% | [12]; at 11.0 µM 4% | [13]; at 1.2 µM -1% | [13]; at 3.7 µM 3% | [13]; at 11.0 µM 11% | [14]; at 1.2 µM -3% | [14]; at 3.7 µM 5% | [14]; at 11.0 µM 23% | [15]; [16] 19%
